Laboratory results: PubChem BioAssay (Tox21)
Results filed as inconclusive are left out. Entries that show only a call come without a potency. A number with no mark means an inactive call. The source made the active and inactive calls. The call rests on the fitted dose curve; in most records, active means well fitted curve in the direction sought with a large enough effect in the repeat runs; inconclusive means weak or mixed curves; inactive means no such curve, though single readings can be large; an effect the other way counts as inactive or inconclusive.

Assays:
[1] = A CellTox Green Cytotoxicity Assay to monitor cytotoxicity in HEK293 cells - 8 hour (AID 1224884); further: nearly all actives have a fitted effect of over 35% in size; further: potency means the concentration at half of the fitted maximal effect
In short: (§1)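 Homogeneous no-lysis format: HEK293 cell suspension mixed with CellTox Green reagent, seeded, incubated 5 h at 37 C/5% CO2, then dosed by pintool with compound in DMSO.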

[2] = qHTS RealTime-Glo MT Cell Viability Assay in HepG2 cells - 16 hour (AID 1224885); further: nearly all actives have a fitted effect of over 50% in size; further: potency means the concentration at half of the fitted maximal effect
In short: (§2)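 Cells + NanoLuc/prosubstrate dispensed (600 cells/well) → 5 h at 37 C/5% CO2 → compounds in DMSO transferred → 40 h incubation at 37 C, luminescence read at 0, 8, 16, 24, 32, 40 h.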

[3] = qHTS RealTime-Glo MT Cell Viability Assay in HEK293 cells - 8 hour (AID 1224887); further: nearly all actives have a fitted effect of over 50% in size; further: potency means the concentration at half of the fitted maximal effect; on activity change, negative = cytotoxicity: top concentration of the series differs between compounds
In short: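 Measured as luminescence from the same continuously cultured HEK293 wells at successive time points (0, 8, 16, 24, 32, 40 h) after compound addition. Reagent present from seeding; dosing at 5 h; incubation 37 C.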

[4] = A CellTox Green Cytotoxicity Assay to monitor cytotoxicity in HEK293 cells - 16 hour (AID 1224888); further: nearly all actives have a fitted effect of over 35% in size; further: potency means the concentration at half of the fitted maximal effect
In short: as §1

[5] = qHTS RealTime-Glo MT Cell Viability Assay in HepG2 cells - 0 hour (AID 1224889); further: nearly all actives have a fitted effect of over 50% in size
In short: as §2

[6] = A CellTox Green Cytotoxicity Assay to monitor cytotoxicity in HepG2 cells - 8 hour (AID 1224890); further: nearly all actives have a fitted effect of over 45% in size
In short: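 Fluorescent DNA-binding dye, 600 HepG2 cells/well, 5 h preincubation then compound in DMSO; same plates read at 0–40 h, 37 C.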

[7] = qHTS assay to identify small molecule antagonists of the estrogen receptor alpha (ER-alpha) signaling pathway using the BG1 cell line in the presence of 0.1 nM 17-beta-estradiol - cell viability counter screen (AID 1259241); further: nearly all actives have a fitted effect of over 40% in size
In short: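 Measures cytotoxicity alongside the ER-alpha antagonist readout: VM7Luc4E2 cells, charcoal-stripped serum, 0.1 nM 17beta-estradiol final, 22 hr compound incubation at 37C, CellTiter-Fluor fluorescence.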

[8] = qHTS assay to identify small molecule antagonists of the androgen receptor (AR) signaling pathway using the MDA cell line in the presence of 0.5 nM R1881 - cell viability counter screen (AID 1259242); further: nearly all actives have a fitted effect of over 45% in size
In short: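 Human breast carcinoma MDA-kb2 cells, cultured without CO2, receive compounds alongside 0.5 nM (final) R1881 agonist. After 16 hr at 37C, viability is taken as live-cell protease signal.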

[9] = molecular target: Androgen receptor (Homo sapiens) (UniProt P10275); test: qHTS assay to identify small molecule antagonists of the androgen receptor (AR) signaling pathway using the MDA cell line in the presence of 0.5 nM R1881 (AID 1259243); further: nearly all actives have a fitted effect of over 50% in size
Androgen receptor (Homo sapiens), sequence (P10275 whole entry, looked up): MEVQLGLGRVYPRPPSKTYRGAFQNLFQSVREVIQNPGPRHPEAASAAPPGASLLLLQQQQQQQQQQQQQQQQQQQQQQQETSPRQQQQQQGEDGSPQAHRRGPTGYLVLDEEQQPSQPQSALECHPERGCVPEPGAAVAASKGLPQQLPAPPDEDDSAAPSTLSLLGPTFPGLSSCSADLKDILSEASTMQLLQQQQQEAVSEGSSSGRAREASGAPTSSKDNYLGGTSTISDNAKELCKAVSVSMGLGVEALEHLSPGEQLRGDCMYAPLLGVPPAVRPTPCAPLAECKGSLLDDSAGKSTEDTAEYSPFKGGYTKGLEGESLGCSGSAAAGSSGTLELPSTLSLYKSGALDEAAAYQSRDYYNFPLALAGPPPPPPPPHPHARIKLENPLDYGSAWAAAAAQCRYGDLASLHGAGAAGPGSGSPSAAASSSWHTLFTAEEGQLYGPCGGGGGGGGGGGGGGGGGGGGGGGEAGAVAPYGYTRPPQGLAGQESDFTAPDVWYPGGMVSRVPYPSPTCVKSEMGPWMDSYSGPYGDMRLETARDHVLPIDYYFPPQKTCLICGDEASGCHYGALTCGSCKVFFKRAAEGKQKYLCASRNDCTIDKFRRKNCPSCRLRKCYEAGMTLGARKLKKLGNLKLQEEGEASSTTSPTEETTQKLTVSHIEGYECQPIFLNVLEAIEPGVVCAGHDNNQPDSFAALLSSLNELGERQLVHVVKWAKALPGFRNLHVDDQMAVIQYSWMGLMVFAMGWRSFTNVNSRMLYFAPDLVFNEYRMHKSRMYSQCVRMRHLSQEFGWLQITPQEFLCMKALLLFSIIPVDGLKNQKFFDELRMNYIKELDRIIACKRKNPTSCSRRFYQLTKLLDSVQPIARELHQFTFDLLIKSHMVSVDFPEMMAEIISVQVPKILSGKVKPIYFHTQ
In short: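 Cells: MDA-kb2 (MMTV-luc). Stimulus: 0.5 nM R1881. Time: 16 hr, 37C, no CO2. Detection: ONE-Glo luminescence after 30 min at RT.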

With `O=S(O)O` the cytotoxicity increase [1] was 0.551% [at 15.8 µM], the activity change, negative = cytotoxic [2] was 2.97% [at 15.8 µM] and the activity change, negative = cytotoxicity [3] was 3.5% [at 15.8 µM]. The activity change [4] was 1.02% [at 15.8 µM, stronger effect = higher value], the activity change, negative = cytotoxicity [5] was -7.74% [at 15.8 µM] and the cytotoxicity increase [6] was -4.46% [at 15.8 µM]. The activity change, negative = cytotoxicity [7] was 0.521% [at 19 µM] and the viability change, negative = cytotoxic [8] was 4.5% [at 19 µM].
For `CNC(=S)NN`, the Potency [1] was “inactive”, the Potency [2] was “inactive” and the Potency [3] was “inactive”. For the same compound, the Potency [5] was “inactive”, the Potency [6] was “inactive” and the Potency [8] was “inactive”.
In the case of `COC(=O)CC(C)CCC=C(C)C` (stereo not drawn), the Potency [1] is reported as “inactive”, the Potency [2] is reported as “inactive” and the Potency [3] is reported as “inactive”. The Potency [5] was “inactive”, the Potency [6] was “inactive” and the Potency [7] was “inactive”. The Potency [8] was “inactive”.
With `N#CSCSc1nc2ccccc2s1` the Potency [1] was “inactive”, the Potency [2] was 43.6 µM (active) and the Potency [3] was 21.9 µM (active). For the same compound, the Potency [5] was “inactive”, the Potency [7] was “inactive” and the Potency [9] was “inactive”.
With `CCCCOCC` the Potency [1] was “inactive”, the Potency [2] was “inactive” and the Potency [4] was “inactive”. For the same compound, the Potency [5] was “inactive”, the Potency [6] was “inactive” and the Potency [7] was “inactive”. The Potency [8] was “inactive” and the Potency [9] was “inactive”.
With `C=CCCCCCCC=C` the Potency [1] was “inactive”, the Potency [2] was “inactive” and the Potency [4] was “inactive”. For the same compound, the Potency [5] was “inactive”, the Potency [6] was “inactive” and the Potency [7] was “inactive”. For the same compound, the Potency [8] was “inactive”.
In the case of `Clc1ccccc1CN1CCc2sccc2C1`, the Potency [1] is reported as “inactive”, the Potency [2] is reported as “inactive” and the Potency [3] is reported as “inactive”. The Potency [5] was “inactive”, the Potency [6] was “inactive” and the Potency [7] was “inactive”. The Potency [8] was “inactive”.
In the case of `O=c1cccc[nH]1`, the Potency [1] is reported as “inactive”, the Potency [2] is reported as “inactive” and the Potency [3] is reported as “inactive”. The Potency [5] was “inactive”, the Potency [6] was “inactive” and the Potency [7] was “inactive”. The Potency [8] was “inactive” and the Potency [9] was “inactive”.
For `CCc1cccc(CC)c1NC(=O)C(=O)O`, the Potency [1] was “inactive”, the Potency [2] was “inactive” and the Potency [3] was “inactive”. For the same compound, the Potency [4] was “inactive”, the Potency [5] was “inactive” and the Potency [6] was “inactive”. The Potency [7] was “inactive”, the Potency [8] was “inactive” and the Potency [9] was “inactive”.
In the case of `C/C=C/c1ccc(OC)c(OC)c1`, the Potency [1] is reported as “inactive”, the Potency [2] is reported as “inactive” and the Potency [3] is reported as “inactive”. The Potency [4] was “inactive”, the Potency [5] was “inactive” and the Potency [6] was “inactive”. The Potency [8] was “inactive”.
For `CCC(C)C(=O)OC` (stereo not drawn), the Potency [1] was “inactive”, the Potency [2] was “inactive” and the Potency [3] was “inactive”. For the same compound, the Potency [4] was “inactive”, the Potency [6] was “inactive” and the Potency [8] was “inactive”.
With `CCCCCCCC/C=C\CCCCCCCC(=O)N(C)CC(=O)O` the Potency [1] was 38.9 µM (active), the Potency [2] was “inactive” and the Potency [4] was 24.5 µM (active). For the same compound, the Potency [5] was “inactive”, the Potency [6] was “inactive” and the Potency [7] was “inactive”. For the same compound, the Potency [8] was “inactive”.
With `COc1ccc2sc(C(=O)Nc3nnn[nH]3)c(OC(C)C)c2c1` the Potency [1] was “inactive”, the Potency [2] was “inactive” and the Potency [3] was “inactive”. The Potency [5] was “inactive”, the Potency [6] was “inactive” and the Potency [7] was “inactive”. The Potency [8] was “inactive”.
For `CC(CN(C)C)CN1c2ccccc2CCc2ccccc21` (stereo not drawn), the Potency [1] was “inactive”, the Potency [2] was “inactive” and the Potency [3] was “inactive”. The Potency [4] was “inactive”, the Potency [5] was “inactive” and the Potency [6] was “inactive”. The Potency [7] was “inactive” and the Potency [8] was “inactive”.
With `CN(C)CCN1CCOCC1` the Potency [1] was “inactive”, the Potency [2] was “inactive” and the Potency [3] was “inactive”. For the same compound, the Potency [4] was “inactive”, the Potency [5] was “inactive” and the Potency [6] was “inactive”. The Potency [7] was “inactive” and the Potency [8] was “inactive”.
With `O=S(=O)(O)CCCN1CCOCC1` the Potency [1] was “inactive”, the Potency [2] was “inactive” and the Potency [3] was “inactive”. For the same compound, the Potency [4] was “inactive”, the Potency [5] was “inactive” and the Potency [6] was “inactive”. The Potency [7] was “inactive” and the Potency [8] was “inactive”.
With `C[Si](C)(C)Cl` the Potency [1] was “inactive”, the Potency [2] was “inactive” and the Potency [3] was “inactive”. For the same compound, the Potency [4] was “inactive”, the Potency [5] was “inactive” and the Potency [6] was “inactive”. The Potency [7] was “inactive”, the Potency [8] was “inactive” and the Potency [9] was “inactive”.
In the case of `Cc1ccc2ccc3cccc4ccc1c2c34`, the Potency [1] is reported as “inactive”, the Potency [2] is reported as “inactive” and the Potency [3] is reported as “inactive”. For the same compound, the Potency [5] was “inactive”, the Potency [6] was “inactive” and the Potency [7] was “inactive”. For the same compound, the Potency [8] was “inactive”.
In the case of `CC(C)(C)CC(C)(C)c1ccccc1O`, the Potency [1] is reported as 39.1 µM (active), the Potency [2] is reported as “inactive” and the Potency [3] is reported as 34.9 µM (active). The Potency [5] was “inactive”, the Potency [7] was “inactive” and the Potency [8] was “inactive”.
In the case of `OCCCc1cccnc1`, the Potency [1] is reported as “inactive”, the Potency [2] is reported as “inactive” and the Potency [3] is reported as “inactive”. For the same compound, the Potency [4] was “inactive”, the Potency [5] was “inactive” and the Potency [6] was “inactive”. The Potency [7] was “inactive”, the Potency [8] was “inactive” and the Potency [9] was “inactive”.
In the case of `O=Nc1ccc(NO)cc1`, the Potency [1] is reported as “inactive”, the Potency [2] is reported as “inactive” and the Potency [3] is reported as “inactive”. For the same compound, the Potency [5] was “inactive”, the Potency [6] was “inactive” and the Potency [7] was “inactive”. For the same compound, the Potency [8] was “inactive”.
For `c1ccc(Sc2ccccc2)cc1`, the Potency [1] was “inactive”, the Potency [2] was “inactive” and the Potency [3] was “inactive”. For the same compound, the Potency [4] was “inactive”, the Potency [5] was “inactive” and the Potency [6] was “inactive”. For the same compound, the Potency [7] was “inactive”, the Potency [8] was “inactive” and the Potency [9] was “inactive”.
For `Cc1cncc(C)c1`, the Potency [1] was “inactive”, the Potency [2] was “inactive” and the Potency [3] was “inactive”. For the same compound, the Potency [5] was “inactive”, the Potency [6] was “inactive” and the Potency [7] was “inactive”. For the same compound, the Potency [8] was “inactive”.
With `CCCC(O)C(O)CO` (stereo not drawn) the Potency [1] was “inactive”, the Potency [2] was “inactive” and the Potency [3] was “inactive”. The Potency [4] was “inactive”, the Potency [5] was “inactive” and the Potency [6] was “inactive”. The Potency [7] was “inactive”, the Potency [8] was “inactive” and the Potency [9] was “inactive”.
In the case of `CC(C)=CCCC(C)CCOC(=O)C(C)C` (stereo not drawn), the Potency [1] is reported as “inactive”, the Potency [2] is reported as “inactive” and the Potency [3] is reported as “inactive”. For the same compound, the Potency [4] was “inactive”, the Potency [5] was “inactive” and the Potency [6] was “inactive”. The Potency [7] was “inactive” and the Potency [8] was “inactive”.
